In ChEMBL document CHEMBL1157539, “Thousands of chemical starting points for antimalarial lead identification” (Nature, 2010) one finds Inhibition data, which are given here for 30 compounds.

A word on the Inhibition: it is how much of the control response was suppressed. Read a high Inhibition as strong suppression.

Type in all cases: functional
For assay [1], the system named is Plasmodium falciparum. Kind of assay: GSK_TCMDC: Inhibition of Plasmodium falciparum 3D7 in whole red blood cells, using parasite LDH activity as an index of growth. Test compounds present at 2uM.
Assay [2] concerns Plasmodium falciparum. Kind of assay: GSK_TCMDC: Inhibition of Plasmodium falciparum Dd2 in whole red blood cells, using parasite LDH activity as an index of growth. Test compounds present at 2uM.
A further assay concerns HepG2. The experiment in a line: GSK_TCMDC: Percent inhibition of human HepG2 cell line. Test compounds present at 10uM.

With `Cc1nc(N)nc(N)c1OCCCCCCOc1ccccc1.Cl`, the Inhibition is reported as 95% in the assay with Plasmodium falciparum [1], 0% with Plasmodium falciparum [2] and 59% in the assay with HepG2.
Take `COc1ccc2nc(/N=C3\NC(c4ccccn4)(c4ccccn4)C(=O)N3C)[nH]c2c1`: the results for the Inhibition with Plasmodium falciparum [1], with Plasmodium falciparum [2] and in the assay with HepG2 were 99%, 98% and 65%, respectively.
The corresponding values for `CCc1ccc(C(=O)Nc2cccc(CN3CCCN(Cc4ccc(O)cc4)CC3)c2)cc1.O=C(O)C(F)(F)F` are 100%, 74% and 11%.
In the case of `O=C(Nc1cccc(-c2nn3ncccc3c2-c2ccnc(Nc3ccc(N4CCOCC4)cc3)n2)c1)c1c(F)cccc1F`, the figures for the Inhibition in the assay with Plasmodium falciparum [1], in the assay with Plasmodium falciparum [2] and with HepG2 were 100%, 75% and 75%, respectively.
Regarding `COc1ccc2c(=O)c(I)c(C)[nH]c2c1`, the Inhibition in the assay on Plasmodium falciparum [1] is reported as 96%; in the assay with Plasmodium falciparum [2] it was 96%; in the assay with HepG2 it was 27%.
On to `COc1ccc(CNCc2ccccc2)cc1-c1cccc(S(=O)(=O)NCCN2CCCC2)c1.O=C(O)C(F)(F)F`, for which the Inhibition in the assay on Plasmodium falciparum [1] came to 98%; with Plasmodium falciparum [2] it was 36%; in the assay with HepG2, 37%.
Take `CN(C)CCCNc1ncnc2c1[nH]c1ccc(F)cc12`: the Inhibition was determined as 100% with Plasmodium falciparum [1], 0% with Plasmodium falciparum [2] and 14% with HepG2.
On to `CCOc1ccc(C(=O)N2CCOC(CCN3CCC4(CCc5ccccc54)CC3)(c3ccc(Cl)c(Cl)c3)C2)cc1` (stereo not given), for which the Inhibition with Plasmodium falciparum [1] was determined as 81%; in the assay with Plasmodium falciparum [2], 25%; with HepG2 it was 25%.
As to `CCN1CCCC(Nc2ccnc3cc4ccccc4cc23)C1` (stereo not given), the Inhibition in the assay on Plasmodium falciparum [1] is 100%; in the assay on Plasmodium falciparum [2], 100%; in the assay with HepG2 it was 38%.
For `O=c1cc(NCCCNCc2cc(Br)ccc2F)[nH]c2ccccc12`, the Inhibition in the assay on Plasmodium falciparum [1] turned out to be 95%; with Plasmodium falciparum [2], 14%; with HepG2, 0%.
As for `COc1cc2c(cc1N1CCN(C)CC1)N(C(=O)Nc1ccc(-c3ccncc3)c(Cl)c1Cl)CC2`, the results for the Inhibition in the assay on Plasmodium falciparum [1], with Plasmodium falciparum [2] and in the assay with HepG2 were 100%, 4% and 10%, respectively.
For `Cc1cc(O)c(CN2CCN(Cc3cccs3)CC2)cc1C(C)C`, the Inhibition in the assay with Plasmodium falciparum [1] stood at 98%; in the assay with Plasmodium falciparum [2] it was 97%; in the assay with HepG2 it was 7%.
Regarding `COc1cccc(Nc2nc(C)cc(NCc3ccc(-c4c(C)noc4C)cc3)n2)c1`, the Inhibition stood at 98% in the assay on Plasmodium falciparum [1], 42% in the assay with Plasmodium falciparum [2] and 33% with HepG2.
Consider `CCN(CC)C(=O)c1cnc(-c2ccccc2)nc1Oc1cccc(Cl)c1`, for which the Inhibition with Plasmodium falciparum [1] stood at 92%; in the assay with Plasmodium falciparum [2], 40%; with HepG2, 0%.
For the compound `O=S(=O)(c1cccc2cccnc12)N1CCN(C2CCCCC2)CC1`, the Inhibition in the assay on Plasmodium falciparum [1] came out at 96%; in the assay on Plasmodium falciparum [2], 10%; with HepG2, 15%.
Take `Cc1cc(N[C@@H](Cc2ccccc2)C(=O)Nc2ccccc2)nc(NCCc2cccnc2)n1.O=C(O)C(F)(F)F`: the Inhibition was 95% with Plasmodium falciparum [1], 57% in the assay with Plasmodium falciparum [2] and 32% in the assay with HepG2.
In the case of `N#Cc1cccc(C(O)CN(Cc2ccccc2)Cc2ccccc2)c1` (stereo not given), the Inhibition in the assay on Plasmodium falciparum [1] was determined as 100%; in the assay with Plasmodium falciparum [2], 100%; in the assay on HepG2, 12%.
Consider `O=C(O)C(F)(F)F.O=S(=O)(NCCN1CCCC1)c1ccc(-c2cccc(CNC3Cc4ccccc4C3)c2)cc1F`, for which the Inhibition in the assay on Plasmodium falciparum [1] was determined as 98%; in the assay with Plasmodium falciparum [2], 62%; with HepG2 it was 41%.
On to `N=C(Nc1cccc(Cc2ccccc2)n1)Nc1ncccn1`, for which the Inhibition in the assay on Plasmodium falciparum [1] is 90%; in the assay with Plasmodium falciparum [2] it was 34%; with HepG2, 51%.
`CC(CN1CCN(C)CC1)C(=O)Nc1ccc(-c2ccc(-c3nc4cc(C(F)(F)F)ccc4[nH]3)cc2)cc1` (stereo not given): the Inhibition came out at 100% with Plasmodium falciparum [1], 100% in the assay with Plasmodium falciparum [2] and 19% in the assay on HepG2.
Consider `Cc1cccc2nc(-c3cccc(-c4ccc(NC(=O)C(C)CN(C)C)cc4)c3)[nH]c12` (stereo not given), for which the values for the Inhibition with Plasmodium falciparum [1], in the assay on Plasmodium falciparum [2] and with HepG2 were 100%, 100% and 29%, respectively.
Consider `Cc1cc(F)ccc1Nc1nc(N(C)c2ccccc2)c2cc(OCCN(C)C)ccc2n1`, for which the Inhibition in the assay on Plasmodium falciparum [1] was found to be 94%; with Plasmodium falciparum [2] it was 55%; in the assay with HepG2 it was 37%.
Consider `COc1ccc2c(NN=Cc3ccc(Cl)cc3)ccnc2c1`, for which the Inhibition in the assay with Plasmodium falciparum [1] is on record as 100%; in the assay on Plasmodium falciparum [2], 100%; with HepG2 it was 8%.
As for `O=C(NC(=S)Nc1cc(C(F)(F)F)cc(C(F)(F)F)c1)c1ccc(Cl)cc1`, the Inhibition turned out to be 96% in the assay with Plasmodium falciparum [1], 99% with Plasmodium falciparum [2] and 31% in the assay on HepG2.
For `CC(=O)Nc1ncc(C(=O)Nc2cccc(-c3cccc(-c4nc5ccccc5[nH]4)c3)c2)s1`, the Inhibition in the assay with Plasmodium falciparum [1] is recorded as 92%; in the assay on Plasmodium falciparum [2], 38%; in the assay with HepG2, 16%.
For `CC(COc1ccc2c(c1)OC(C)(C)CC2c1ccccc1)NCC(O)c1cccc(Cl)c1.Cl` (stereo not given), the Inhibition amounted to 98% with Plasmodium falciparum [1], 96% in the assay on Plasmodium falciparum [2] and 1% in the assay on HepG2.
In the case of `CCc1c[nH]c2c(N3CCCS3(=O)=O)cc(C(=O)N[C@@H](Cc3ccccc3)[C@H](O)CNC(C)(C)c3cccc(C(F)(F)F)c3)cc12.O=CO`, the Inhibition in the assay on Plasmodium falciparum [1] is on record as 97%; in the assay with Plasmodium falciparum [2], 99%; with HepG2, 20%.
As for `CCO[C@H]1CN[C@H](C#Cc2cc3c(Nc4ccc(OCc5cccc(F)c5)c(Cl)c4)ncnc3s2)C1.O=C(O)C(F)(F)F`, the Inhibition with Plasmodium falciparum [1] was 100%; in the assay with Plasmodium falciparum [2], 37%; with HepG2 it was 8%.
As to `COc1ccccc1/C=C/C(=O)N(C)C1CCN(CCCCCNC(=O)/C=C/c2ccc(Cl)c(Cl)c2)CC1`, the Inhibition is 83% in the assay on Plasmodium falciparum [1], 63% in the assay on Plasmodium falciparum [2] and 71% with HepG2.
Turning to `CCC(NC(=O)c1ccccc1NC(=O)c1ccc(C)cc1)C(=O)OC` (stereo not given), the figures for the Inhibition in the assay with Plasmodium falciparum [1], in the assay with Plasmodium falciparum [2] and with HepG2 were 95%, 86% and 0%, respectively.
